PubChem BioAssay (Tox21)
Records with an inconclusive call do not appear. Entries that show only a call come without a potency. Unmarked numbers belong to inactive results. The source made the active and inactive calls. Unless noted, the call rests on the fitted dose curve; in most records, active means well fitted curve in the direction sought with a large enough effect in the repeat runs; inconclusive means weak or mixed curves; inactive means no such curve, though single readings can be large; an effect the other way counts as inactive or inconclusive.

Assays:
[1] = qHTS assay to identify small molecule antagonists of the thyroid receptor (TR) signaling pathway - cell viability counter screen (AID 743064); further: nearly all actives have a fitted effect of over 50% in size; further: potency means the concentration at half of the fitted maximal effect
How it was run: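 CellTiter-Fluor readout, 30 min at 37 °C/5% CO2, following 23.5 h incubation of GH3.TRE-Luc cells with test compound and 1 nM T3 (final).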

[2] = qHTS assay to identify small molecule antagonists of the thyroid receptor (TR) signaling pathway (AID 743065); further: nearly all actives have a fitted effect of over 55% in size; further: potency means the concentration at half of the fitted maximal effect
How it was run: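 Antagonism measured as loss of luciferase signal in GH3 cells stably carrying a TRE-luciferase reporter, co-treated with compound and T3 (1 nM final) for 23.5 h at 37 C. Viability was read in the same well by CellTiter-Fluor.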

[3] = system: thyroid hormone receptor (rat, GH3 cells); assay: qHTS assay to identify small molecule agonists of the thyroid receptor (TR) signaling pathway (AID 743066; calls by dose curve)
[4] = target: Estrogen receptor (Homo sapiens) (UniProt P03372); assay: qHTS assay to identify small molecule antagonists of the estrogen receptor alpha (ER-alpha) signaling pathway (AID 743069; active means well fitted curve in the direction sought with a large enough effect in the signal ratio in the repeat runs, not every such curve was filed as active; the % refers to the signal ratio)
Sequence of Estrogen receptor (Homo sapiens) (P03372 whole entry, looked up): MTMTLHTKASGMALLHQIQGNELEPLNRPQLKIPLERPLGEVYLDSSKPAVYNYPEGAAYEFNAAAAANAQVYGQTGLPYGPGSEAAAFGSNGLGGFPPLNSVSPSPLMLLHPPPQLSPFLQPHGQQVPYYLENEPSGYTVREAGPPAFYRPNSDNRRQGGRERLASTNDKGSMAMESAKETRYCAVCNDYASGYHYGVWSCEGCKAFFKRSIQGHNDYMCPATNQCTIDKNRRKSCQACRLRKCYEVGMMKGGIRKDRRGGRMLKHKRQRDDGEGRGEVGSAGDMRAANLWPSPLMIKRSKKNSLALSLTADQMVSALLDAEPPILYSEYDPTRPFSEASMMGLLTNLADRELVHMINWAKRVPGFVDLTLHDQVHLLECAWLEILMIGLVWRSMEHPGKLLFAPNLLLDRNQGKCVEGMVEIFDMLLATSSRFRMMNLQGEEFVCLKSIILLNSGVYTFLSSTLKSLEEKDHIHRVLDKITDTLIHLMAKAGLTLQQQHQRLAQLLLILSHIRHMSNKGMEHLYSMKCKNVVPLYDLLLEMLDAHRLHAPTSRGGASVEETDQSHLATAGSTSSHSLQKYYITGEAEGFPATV
How it was run: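 ER-alpha-UAS-bla GripTite HEK293 line; 2% charcoal-stripped FBS overnight; plated, 4 hr 37C/5% CO2; cpd in DMSO + 17beta-estradiol, 18 hr 37C; LiveBLAzer B/G FRET substrate 2 hr RT; fluorescence intensity.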

[5] = qHTS assay to identify small molecule antagonists of the estrogen receptor alpha (ER-alpha) signaling pathway - cell viability counter screen (AID 743074; calls by dose curve;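 further: HEK293 cells carrying ER-alpha-UAS-bla reporter stimulated with 17beta-estradiol; nearly all actives have a fitted effect of over 45% in size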)
[6] = target: Estrogen receptor (Homo sapiens) (UniProt P03372); assay: qHTS assay to identify small molecule agonists of the estrogen receptor alpha (ER-alpha) signaling pathway (AID 743075; calls by dose curve;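 further: HEK293 GripTite cells with ER-alpha and UAS-driven beta-lactamase reporter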)
[7] = target: Estrogen receptor (Homo sapiens) (UniProt P03372); assay: qHTS assay to identify small molecule agonists of the estrogen receptor alpha (ER-alpha) signaling pathway using the BG1 cell line (AID 743079); further: nearly all actives have a fitted effect of over 20% in size; further: potency means the concentration at half of the fitted maximal effect
[8] = qHTS assay to identify small molecule antagonists of the estrogen receptor alpha (ER-alpha) signaling pathway using the BG1 cell line (AID 743080; calls by dose curve; further: series mostly up to about 70 µM; nearly all actives have a fitted effect of over 25% in size)
How it was run: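 Antagonist mode: compounds in DMSO were pinned onto BG1-Luc-4E2 cells alongside 17beta-estradiol agonist, incubated 21.5 h, and ERE-driven luciferase measured with ONE-Glo. Cytotoxicity was multiplexed using CellTiter-Fluor fluorescence.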

[9] = qHTS assay to identify small molecule antagonists of the estrogen receptor alpha (ER-alpha) signaling pathway using the BG1 cell line - cell viability counter screen (AID 743081);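 further: compound given together with 17beta-estradiol as the ER stimulus; series mostly up to about 70 µM; nearly all actives have a fitted effect of over 45% in size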
Aromatase (Homo sapiens) = Aromatase (Homo sapiens) (UniProt P11511); assay: qHTS assay to identify aromatase inhibitors (AID 743083); further: series mostly up to about 70 µM; nearly all actives have a fitted effect of over 55% in size
Sequence of Aromatase (Homo sapiens) (P11511 whole entry, looked up): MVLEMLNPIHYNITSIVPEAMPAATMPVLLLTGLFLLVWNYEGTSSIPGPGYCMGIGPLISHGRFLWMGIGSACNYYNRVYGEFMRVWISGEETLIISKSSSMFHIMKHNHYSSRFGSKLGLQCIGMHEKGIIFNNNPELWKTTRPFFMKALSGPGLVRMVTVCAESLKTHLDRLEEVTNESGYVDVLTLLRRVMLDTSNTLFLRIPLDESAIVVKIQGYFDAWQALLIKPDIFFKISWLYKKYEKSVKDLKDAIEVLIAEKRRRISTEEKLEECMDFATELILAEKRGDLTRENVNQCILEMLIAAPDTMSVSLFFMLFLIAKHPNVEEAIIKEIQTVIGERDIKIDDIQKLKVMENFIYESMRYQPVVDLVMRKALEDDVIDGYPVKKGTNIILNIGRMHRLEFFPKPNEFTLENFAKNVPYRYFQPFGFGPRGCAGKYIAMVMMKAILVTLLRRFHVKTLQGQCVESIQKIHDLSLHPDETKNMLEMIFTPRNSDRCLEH

Compound: CCC1=C(C)CN(C(=O)NCCc2ccc(S(=O)(=O)NC(=O)NC3CCC(C)CC3)cc2)C1=O (configuration not stated)
- Potency [1]: inactive
- Potency [2]: inactive
- outcome [3]: inactive
- Potency [4]: inactive
- outcome [5]: inactive
- Potency [6]: inactive
- Potency [7]: inactive
- Potency [8]: inactive
- Potency [9]: inactive
- Potency (Aromatase (Homo sapiens)): inactive

Compound: C=CC(=O)NC(C)(C)C
- Potency [1]: inactive
- Potency [2]: inactive
- outcome [3]: inactive
- Potency [4]: inactive
- outcome [5]: inactive
- Potency [6]: inactive
- Potency [7]: inactive
- Potency [8]: inactive
- Potency [9]: inactive
- Potency (Aromatase (Homo sapiens)): inactive

Compound: CC(=O)c1cccnc1
- Potency [1]: inactive
- Potency [2]: inactive
- outcome [3]: inactive
- Potency [4]: inactive
- outcome [5]: inactive
- Potency [6]: inactive
- Potency [7]: inactive
- Potency [8]: inactive
- Potency [9]: inactive
- Potency (Aromatase (Homo sapiens)): inactive

Compound: O=C(O)c1cc(C(=O)O)c(C(=O)O)cc1C(=O)O
- Potency [1]: inactive
- Potency [2]: inactive
- outcome [3]: inactive
- Potency [4]: inactive
- outcome [5]: inactive
- Potency [6]: inactive
- Potency [7]: inactive
- Potency [8]: inactive
- Potency [9]: inactive
- Potency (Aromatase (Homo sapiens)): inactive

Compound: CCCCCC1CCC(=O)O1 (configuration not stated)
- Potency [1]: inactive
- Potency [2]: inactive
- outcome [3]: inactive
- Potency [4]: inactive
- outcome [5]: inactive
- Potency [6]: inactive
- Potency [7]: inactive
- Potency [8]: inactive
- Potency [9]: inactive
- Potency (Aromatase (Homo sapiens)): inactive

Compound: CCC[Si](OC)(OC)OC
- Potency [1]: inactive
- Potency [2]: inactive
- outcome [3]: inactive
- Potency [4]: inactive
- outcome [5]: inactive
- Potency [6]: inactive
- Potency [7]: inactive
- Potency [8]: inactive
- Potency [9]: inactive
- Potency (Aromatase (Homo sapiens)): inactive

Compound: CC1(C)CC(O)CC(C)(C)N1[O]
- Potency [1]: inactive
- Potency [2]: inactive
- outcome [3]: inactive
- Potency [4]: inactive
- outcome [5]: inactive
- Potency [6]: inactive
- Potency [7]: inactive
- Potency [8]: inactive
- Potency [9]: inactive
- Potency (Aromatase (Homo sapiens)): inactive

Compound: CC(C)CCCCCOC(=O)CS
- Potency [1]: inactive
- Potency [2]: inactive
- outcome [3]: inactive
- Potency [4]: inactive
- outcome [5]: inactive
- Potency [6]: inactive
- Potency [7]: inactive
- Potency [8]: inactive
- Potency [9]: inactive

Compound: CC(=O)Nc1cccc(N)c1
- Potency [1]: inactive
- Potency [2]: inactive
- outcome [3]: inactive
- Potency [4]: inactive
- outcome [5]: inactive
- Potency [6]: inactive
- Potency [7]: inactive
- Potency [8]: inactive
- Potency [9]: inactive
- Potency (Aromatase (Homo sapiens)): inactive

Compound: Cc1ccc(NC=O)c(C)c1
- Potency [1]: inactive
- Potency [2]: inactive
- outcome [3]: inactive
- Potency [4]: inactive
- outcome [5]: inactive
- Potency [6]: inactive
- Potency [7]: inactive
- Potency [8]: inactive
- Potency [9]: inactive
- Potency (Aromatase (Homo sapiens)): inactive

Compound: CCCC(=O)OCc1ccccc1
- Potency [1]: inactive
- Potency [2]: inactive
- outcome [3]: inactive
- Potency [4]: inactive
- outcome [5]: inactive
- Potency [6]: inactive
- Potency [7]: inactive
- Potency [8]: inactive
- Potency [9]: inactive
- Potency (Aromatase (Homo sapiens)): inactive

Compound: c1ccc(-c2ccc(-c3ccccc3)cc2)cc1
- Potency [1]: inactive
- Potency [2]: inactive
- outcome [3]: inactive
- Potency [4]: inactive
- outcome [5]: inactive
- Potency [6]: inactive
- Potency [7]: 0.791 µM (active)
- Potency [9]: inactive

Compound: CCCCCCCCCCCCN1CCOCC1
- Potency [1]: inactive
- Potency [2]: inactive
- outcome [3]: inactive
- Potency [4]: inactive
- outcome [5]: inactive
- Potency [6]: inactive
- Potency [7]: inactive
- Potency [8]: inactive
- Potency [9]: inactive
- Potency (Aromatase (Homo sapiens)): inactive

Compound: O=C(O)c1ccccc1-n1cc(C(=O)O)c(=O)c2cc(Nc3c(F)cc(F)cc3Cl)c(Cl)cc21
- Potency [1]: inactive
- Potency [2]: inactive
- outcome [3]: inactive
- Potency [4]: inactive
- outcome [5]: inactive
- Potency [6]: inactive
- Potency [7]: inactive
- Potency [8]: inactive
- Potency [9]: inactive
- Potency (Aromatase (Homo sapiens)): inactive

Compound: Cc1c(N=C=O)cccc1N=C=O
- Potency [1]: inactive
- Potency [2]: inactive
- outcome [3]: inactive
- outcome [5]: inactive
- Potency [6]: inactive
- Potency [7]: inactive
- Potency [8]: inactive
- Potency [9]: inactive
- Potency (Aromatase (Homo sapiens)): inactive

Compound: CCC(CC)C(=O)O
- Potency [1]: inactive
- Potency [2]: inactive
- outcome [3]: inactive
- outcome [5]: inactive
- Potency [6]: inactive
- Potency [7]: inactive
- Potency [8]: inactive
- Potency [9]: inactive
- Potency (Aromatase (Homo sapiens)): inactive

Compound: CC(COc1ccccc1)NC(C)C(O)c1ccc(O)cc1 (configuration not stated)
- Potency [1]: inactive
- Potency [2]: inactive
- outcome [3]: inactive
- outcome [5]: inactive
- Potency [6]: inactive
- Potency [7]: inactive
- Potency [8]: inactive
- Potency [9]: inactive
- Potency (Aromatase (Homo sapiens)): inactive

Compound: CCOC(OCC)OCC
- Potency [1]: inactive
- Potency [2]: inactive
- outcome [3]: inactive
- outcome [5]: inactive
- Potency [6]: inactive
- Potency [7]: inactive
- Potency [8]: inactive
- Potency [9]: inactive
- Potency (Aromatase (Homo sapiens)): inactive

Compound: CCn1nc(Cc2ccccc2)cc1C1CCN(C[C@H]2C[C@H](N(C)[C@@H](C(=O)O)C(C)C)C[C@@H]2c2cccc(F)c2)CC1
- Potency [1]: 27.3 µM (active)
- Potency [2]: 61.1 µM (active)
- outcome [3]: inactive
- outcome [5]: inactive
- Potency [6]: inactive
- Potency [7]: inactive
- Potency [8]: inactive
- Potency (Aromatase (Homo sapiens)): inactive

Compound: C1CCN(CN2CCCCC2)CC1
- Potency [1]: inactive
- Potency [2]: inactive
- outcome [3]: inactive
- outcome [5]: inactive
- Potency [6]: inactive
- Potency [7]: inactive
- Potency [8]: inactive
- Potency [9]: inactive
- Potency (Aromatase (Homo sapiens)): inactive

Compound: CCCCOC(=O)CC#N
- Potency [1]: inactive
- Potency [2]: inactive
- outcome [3]: inactive
- outcome [5]: inactive
- Potency [6]: inactive
- Potency [7]: inactive
- Potency [8]: inactive
- Potency [9]: inactive
- Potency (Aromatase (Homo sapiens)): inactive

Compound: SCCOCCOCCS
- Potency [1]: inactive
- Potency [2]: inactive
- outcome [3]: inactive
- outcome [5]: inactive
- Potency [6]: inactive
- Potency [7]: inactive
- Potency [8]: inactive
- Potency [9]: inactive
- Potency (Aromatase (Homo sapiens)): inactive

Compound: CCCCOC(=O)C(C)Oc1ccc(Oc2ccc(C(F)(F)F)cn2)cc1 (configuration not stated)
- Potency [1]: inactive
- Potency [2]: inactive
- outcome [3]: inactive
- outcome [5]: inactive
- Potency [6]: inactive
- Potency [7]: inactive
- Potency [8]: inactive
- Potency [9]: inactive

Compound: N#CCCCC(C#N)CCC#N (configuration not stated)
- Potency [1]: inactive
- Potency [2]: inactive
- outcome [3]: inactive
- Potency [4]: inactive
- outcome [5]: inactive
- Potency [6]: inactive
- Potency [8]: inactive
- Potency [9]: inactive
- Potency (Aromatase (Homo sapiens)): inactive

Compound: O=C1c2ccccc2C(=O)C1c1ccc2ccccc2n1
- Potency [1]: inactive
- Potency [2]: inactive
- outcome [3]: inactive
- Potency [4]: inactive
- outcome [5]: inactive
- Potency [6]: inactive
- Potency (Aromatase (Homo sapiens)): inactive
